Screens (PubChem)
In the library only some 1.8% were active in any assay of this set; here they are far more common.
GLP1R inv ag = qHTS of GLP-1 Receptor Inverse Agonists (Inhibition Mode); Glucagon-like peptide 1 receptor (Homo sapiens), P43220; HEK293 GLP-1R CRE-luciferase, luminescence, 24 h; GLP-1R form is constitutively active; Potency, µM (series often up to 38.3 µM), without a hit: at the highest dose activity change, negative = inhibition, most hits filed as inhibitors; 1.6% of 410,000 active; AID 624417, 2012; also: % is scaled to controls: 0 for no effect and ±100 for the full control effect; nearly all actives have a fitted effect of over 55% in size
Target sequence (P43220 whole entry, looked up): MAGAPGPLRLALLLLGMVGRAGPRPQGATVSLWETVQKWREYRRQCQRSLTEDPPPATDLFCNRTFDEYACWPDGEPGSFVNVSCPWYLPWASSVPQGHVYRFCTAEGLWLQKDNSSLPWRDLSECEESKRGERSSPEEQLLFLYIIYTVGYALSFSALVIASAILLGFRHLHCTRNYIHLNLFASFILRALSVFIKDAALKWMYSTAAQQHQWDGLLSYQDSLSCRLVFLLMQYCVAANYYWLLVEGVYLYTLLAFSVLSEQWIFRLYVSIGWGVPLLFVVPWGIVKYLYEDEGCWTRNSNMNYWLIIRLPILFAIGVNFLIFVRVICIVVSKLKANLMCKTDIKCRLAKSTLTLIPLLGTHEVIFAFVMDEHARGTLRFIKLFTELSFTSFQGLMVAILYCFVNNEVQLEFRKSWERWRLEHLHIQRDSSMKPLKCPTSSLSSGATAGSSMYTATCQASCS
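Cells are plated, allowed 12 hours at 37 deg C, then treated with compounds for 24 hr before luciferase detection reagent is added and luminescence is read after 12 min at room temperature. The HEK293 line carries constitutively active GLP-1R with a cAMP-responsive reporter.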
PTHR1 ag = qHTS for PTHR1 Agonists: Primary Screen. Parathyroid hormone/parathyroid hormone-related peptide receptor (Homo sapiens), Q03431. HEK293 GP2 PTHR1 cells, GloSensor cAMP luminescence, 1 h. Potency, µM (series often up to 115 µM), inactives show at the highest dose activation, usual class: activators. 0.075% of 410,000 active; also: nearly all actives have a fitted effect of over 55% in size
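HEK-293-derived GP2 cells expressing PTHR1 and a GloSensor cAMP reporter, 3,000/well, plated overnight, given luciferin plus IBMX (each 0.5 mM as added) for 1 h at 37 °C, then compound for 1 h at 37 °C. Luminescence was read after 15 min at room temperature.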
GLP-1R agonist = qHTS of GLP-1 Receptor Agonists. Potency, µM (top dose mostly 45.6 µM), for the others: at the top dose activation, usual class: activators. Glucagon-like peptide 1 receptor (Homo sapiens), P43220. 0.007% of 380,000 active. HEK293 GLP-1R CRE-luciferase, luminescence, 4-6 h; cells express a hypersensitive GLP-1R form; also: % of control where 0% means no effect
GCN5L2 inh = qHTS Assay for Inhibitors of GCN5L2. Histone acetyltransferase KAT2A (Homo sapiens), Q92830. GCN5L2 HAT assay, ThioGlo1 CoA-SH fluorescence. Potency, µM (series often up to 58.9 µM), for inactives: top-dose activity change, negative = inhibition, hits mostly inhibitors. 0.21% of 390,000 active; also: % is scaled to controls: 0 for no effect and ±100 for the full control effect
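Compounds, pin-transferred from DMSO stocks, meet 20nM GCN5L2 for 15 min before the reaction begins with H3(1-25) peptide (75uM) and acetyl-CoA (70uM). Thiol-reactive ThioGlo1 reports CoA release over 20 min at room temperature.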
GLP1R cytotox = qHTS of GLP-1 Receptor Inverse Agonists: Cytotox Screen. 0.13% of 410,000 active. HEK293 cAMP-luciferase reporter cells, luminescence, 24 h. Potency, µM (doses to about 38.3 µM), for the others: at the highest dose activity change, negative = inhibition, most hits filed as inhibitors;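 also: loss of luciferase light is scored as toxicity; % is scaled to controls: 0 for no effect and ±100 for the full control effect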
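MLSMR compounds, 24 hr on cells at 37 deg C/5% CO2; luminescence after luciferase reagent (12 min RT). Inhibition counted as the undesired cytotoxic outcome.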
RGS4 inhibitor = Inhibitors of Regulator of G Protein Signaling (RGS) 4: qHTS | 0.039% of 390,000 active | Transcreener GDP fluorescence polarization, RGS4-accelerated GTP hydrolysis | Regulator of G-protein signaling 4 (Homo sapiens), P49798 | Potency, µM (series often up to 114 µM), inactives show at the highest dose activity change, negative = inhibition, hits mostly inhibitors; also: % is scaled to controls: 0 for no effect and ±100 for the full control effect; nearly all actives have a fitted effect of over 75% in size
Target sequence (P49798 whole entry, looked up): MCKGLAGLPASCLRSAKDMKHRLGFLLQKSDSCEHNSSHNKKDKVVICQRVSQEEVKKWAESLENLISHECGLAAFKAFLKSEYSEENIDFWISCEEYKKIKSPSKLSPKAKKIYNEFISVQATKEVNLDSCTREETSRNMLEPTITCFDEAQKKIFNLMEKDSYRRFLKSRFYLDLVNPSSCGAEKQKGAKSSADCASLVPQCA
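MLSMR compounds (23 nl, pin-transferred) preincubated 10 min at room temperature with a 500nM (2x) first reagent, then RGS4 at 900nM (2x) plus Transcreener GDP mix added; fluorescence polarization (620/688 nm) read before and after 90 min at 30 °C.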
Active calls of the source: *; i = inactive; ? = inconclusive; nt = no result given; [ ] = remark or other dose. Calls follow the shape of the dose curve; as a rule, active = well fitted curve in the direction sought with a large enough effect; inconclusive = small, poorly fitted or top-dose-only effect, or another doubt; inactive = no such curve, though single readings can be large; an effect the other way counts as inactive or inconclusive. Potency is read from the fitted curve at half-maximal effect.

SMILES	GLP1R inv ag	PTHR1 ag	GLP-1R agonist	GCN5L2 inh	GLP1R cytotox	RGS4 inhibitor
CCCCN(CCCNC(=O)CN1N=C(c2ccc(C)cc2)CCC1=O)c1ccccc1	13µM*	-16%	nt	-17%	-5%	4%
O=C(Nc1ccn(C2CCC(CO)O2)c(=O)n1)c1ccccc1 (stereo not given)	20%	-11%	4%	nt	-2%	nt
NC(=O)c1ccc(NC(=O)COC(=O)C2CC(=O)N(Cc3ccccc3)C2)cc1 (stereo not given)	15%	i	-5%	-3%	-7%	-12%
CCc1ccc(-n2c(=O)c3c4c(sc3n(CC(=O)N3CCCCC3CC)c2=O)CCC4)cc1 (stereo not given)	-16%	-23%	-1%	-2%	7%	8%
CCN1CCN(c2ccc(N3CCN(S(=O)(=O)c4cc([N+](=O)[O-])ccc4C)CC3)nn2)CC1	?	-1%	-4%	?	-6%	24%
Cc1cccc(N(C(=O)Cn2nnc(-c3ccccc3F)n2)C(C(=O)NC(C)(C)C)c2ccncc2)c1 (stereo not given)	-8%	i	3%	-6%	-12%	-2%
CCOC(=O)[C@]12CCC=C1N(Cc1ccccc1)C(=O)[C@H](CC(=O)NCc1cccc(C(F)(F)F)c1)C2	?	-5%	-1%	nt	-14%	nt
Cc1cc(C)c(S(=O)(=O)Nc2ccc(-c3ccc(N4CCCCCC4)nn3)cc2)cc1C	13µM*	i	nt	-6%	-10%	8%
Clc1ccc2c(N/N=C/c3ccccc3Br)ccnc2c1	-18%	-17%	0%	2%	13%[1.53 µM]	-45%
CSCC[C@H](NC(=O)[C@H](CC(C)C)NC(=O)[C@H](CO)NC(=O)[C@H](CCC(=O)O)NC(=O)[C@H](CC(C)C)NC(=O)[C@H](Cc1ccc(O)cc1)NC(=O)[C@H](CCCCN)NC(=O)[C@H](CCCCN)NC(=O)[C@H](C)NC(=O)[C@H](CO)NC(=O)[C@H](CC(C)C)NC(=O)[C@H](CCC(N)=O)NC(=O)CNC(=O)[C@H](CC(C)C)NC(=O)[C@H](CC(C)C)NC(=O)[C@H](CCCCN)NC(=O)[C@H](CO)NC(=O)[C@H](Cc1ccccc1)NC(=O)[C@H](CC(=O)O)NC(=O)[C@H](CO)NC(=O)[C@@H](NC(=O)[C@H](Cc1ccccc1)NC(=O)[C@@H](NC(=O)CNC(=O)[C@H](CC(=O)O)NC(=O)[C@H](C)NC(=O)[C@@H](N)Cc1cnc[nH]1)C(C)C)[C@@H](C)O)C(N)=O	nt	nt	nt	-3%	nt	nt
CCc1nn(CCCC(=O)N2CCN(c3cccc(C)c3C)CC2)c(=O)c2cc3occc3n12	11µM*	-95%	24%	-7%	-5%	-20%
CCc1ccc(C(C(=O)NCc2ccc(OC)cc2)N(CCOC)C(=O)Cc2cccs2)cc1 (stereo not given)	10µM*	-20%[57.5 µM]	1%	5%	?	25%
COc1c(C)cccc1C(=O)Nc1cccc2ccc(C)nc12	-29%	-34%	2%	-12%	11%	7%
O=C(COc1ccc(C(=O)c2ccccc2)cc1)NC1CCCCC1	3%	i	-10%	-2%	20%	8%
Cc1cc(O)c(C=O)c2c1C(=O)Oc1c(COC(=O)/C=C/C(=O)O)c(O)c(C(=O)O)c(C)c1O2	nt	nt	nt	20µM*	nt	nt
O=C(NC1CCCC1)C(c1ccccc1)N(C(=O)c1ccco1)C1CCCC1 (stereo not given)	13µM*	-1%	5%	3%	?	21%
CC(C)C1C(=O)N(Cc2cn(Cc3ccco3)nn2)CCS(=O)(=O)N1Cc1ccc(-c2ccc(Cl)cc2)cc1 (stereo not given)	4µM*	-10%	4%	nt	?	nt
Cc1nc(SCc2cccc(C(=O)O)c2)nc2c1CCCC2	8.9µM*	-24%	-1%	4%	0%	-39%
CN=C1S/C(=C\c2cccn2-c2cccc(Br)c2)C(=O)N1C	8%	i	-11%	nt	-7%	-7%
COc1ccc(S(=O)(=O)N(C(=O)c2ccncc2)c2ccc3oc(C)c(C(C)=O)c3c2)cc1	3.2µM*	-31%	nt	-2%	-25%	15%
COc1cccc(O)c1CN1CCCC(C(=O)c2cccc(C(F)(F)F)c2)C1 (stereo not given)	13µM*	-13%	20%	-9%	?	-12%
O=C1/C(=C\c2ccc(O)c(O)c2)SC(=S)N1Cc1ccccc1	?	-18%	6%	-25%	10µM*	-44%
OC(c1ccc2ccccc2c1)c1ncc(-c2ccc(C(F)(F)F)cc2)[nH]1 (stereo not given)	10µM*	-33%	-2%	nt	-22%	nt
COc1cc(NC(=O)c2cc3ccccc3cc2O)c(OC)cc1Cl	?	-46%	-3%	-24%	37%	-23%
CC12CCC=CC1C(c1ccoc1)N(Cc1ccccc1)C2=O (stereo not given)	nt	nt	nt	nt	nt	-12%
SMILES	GLP1R inv ag	PTHR1 ag	GLP-1R agonist	GCN5L2 inh	GLP1R cytotox	RGS4 inhibitor
CCC1CN(C(=O)NCc2cccc(OC)c2)c2cc(Cl)ccc2O1 (stereo not given)	11µM*	-2%	13%	-13%	0%	3%
Cc1ccccc1NS(=O)(=O)c1ccc2[nH]c3c(c2c1)CCCCC3	10µM*	-33%	0%	0%	-12%	-11%
CCCCCCOc1ccc(C(=N)N(CCCC)CCCC)c2ccccc12	nt	nt	-8%	-7%	nt	nt
CCOC(=O)C1=CN(Cc2ccco2)S(=O)(=O)N(C)C1c1ccc(C(F)(F)F)cc1 (stereo not given)	?	-6%	10%	-10%	1%	-46%
CC(NC(=O)CN(c1ccc(Cl)cc1Cl)S(=O)(=O)c1ccccc1)c1ccccc1 (stereo not given)	8.9µM*	-18%	nt	-5%	-5%	-5%
Cc1c(C(=O)N2c3ccccc3CC2C)oc2ccccc12 (stereo not given)	10µM*	-84%	-3%	-9%	-16%	-23%
Cc1ccccc1C(=O)NC(=S)NCC1CCCO1 (stereo not given)	-3%	-9%	-1%	2.5µM*	4%	-13%
COc1ccc(NC(=O)c2cc(C)nc3c2c(C)nn3-c2cccc(Cl)c2C)c(OC)c1	33%	i	nt	0%	10%	-17%
Cc1oc(-c2ccc(C(=O)Nc3cccc(C(F)(F)F)c3)cc2)nc1CSc1ccccc1	2.2µM*	-90%	nt	-6%	-22%	-13%
CC(=O)OC1C=C[C@@H](OC(C)=O)C1 (stereo not given in full)	nt	nt	nt	46%	nt	nt
Nc1nc(N)c2c(ccc3c2ccn3Cc2cccc([N+](=O)[O-])c2)n1	0.5µM*	-42%	-11%	nt	?	nt
CC(=O)c1ccc(-c2ccc([C@H]3[C@@H]4C=CCC[C@@]4(C)C(=O)N3Cc3ccccc3)c(F)c2)cc1	11µM*	-21%	-6%	-12%	-5%	-1%
